In PubChem BioAssay (NCI):
The panel holds about 83,000 compounds, 20% with a hit somewhere; the sample as a whole holds those more often.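 Plates (96-well) were seeded with cells, treated with compound at one concentration, and incubated for 48 hours before percent growth was determined.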 A number with no mark means an inactive call. Active and inactive are the calls of the source. How the source made its calls: active means growth percent below 10; inactive means the rest.

Key:
Experiment in all cases: NCI-60 one-dose screen, 48 h (100 = growth as untreated, 0 = no growth, -100 = all killed)
Settings in all cases: 10 µM unless noted
SR leukemia = system: SR leukemia
RPMI-8226 leukemia = system: RPMI-8226 leukemia
OVCAR-8 ovarian = system: OVCAR-8 ovarian
OVCAR-5 ovarian = system: OVCAR-5 ovarian
OVCAR-4 ovarian = system: OVCAR-4 ovarian
SK-OV-3 ovarian = system: SK-OV-3 ovarian
IGROV1 ovarian = system: IGROV1 ovarian
OVCAR-3 ovarian = system: OVCAR-3 ovarian
HS 578T breast = system: HS 578T breast
NCI/ADR-RES ovarian = system: NCI/ADR-RES ovarian
T-47D breast = system: T-47D breast
BT-549 breast = system: BT-549 breast
MDA-MB-435 melanoma = system: MDA-MB-435 melanoma
SW-620 colon = system: SW-620 colon
MCF7 breast = system: MCF7 breast
HCT-116 colon = system: HCT-116 colon
HCC-2998 colon = system: HCC-2998 colon
KM12 colon = system: KM12 colon

SMILES	growth (SR leukemia)	growth (RPMI-8226 leukemia)	growth (OVCAR-8 ovarian)	growth (OVCAR-5 ovarian)	growth (OVCAR-4 ovarian)	growth (SK-OV-3 ovarian)	growth (IGROV1 ovarian)	growth (OVCAR-3 ovarian)	growth (HS 578T breast)	growth (NCI/ADR-RES ovarian)	growth (T-47D breast)	growth (BT-549 breast)	growth (MDA-MB-435 melanoma)	growth (SW-620 colon)	growth (MCF7 breast)	growth (HCT-116 colon)	growth (HCC-2998 colon)	growth (KM12 colon)
COc1ccc2c(c1)c(-c1nnc(N)nc1-c1cn(C)c3ccccc13)cn2C	84.7%	105%	103%	86.5%	91.3%	102%	95.1%	96.8%	91.2%	90.5%	82.3%	108%	91.6%	94.6%	79.5%	89.2%	102%	94.6%
COc1cc(CNC(=O)/C=C/c2ccccc2)ccc1OCC(=O)NO	97%	102%	98.2%	102%	108%	98.9%	98.1%	104%	109%	96.1%	99.6%	107%	102%	107%	89.9%	98.7%	104%	99.3%
N#C/C(=C\c1ccc(Cl)cc1Cl)C(N)=O	80.5%	111%	106%	99.7%	107%	107%	102%	109%	99%	107%	93.7%	102%	98.5%	88.3%	76.2%	74%	103%	103%
Oc1ccc(CSc2nnc(-c3ccc(Br)cc3)n2-c2ccccc2)c2cccnc12	37.7%	13.7%	23.4%	54.4%	35.7%	23.3%	18.9%	41.5%	13%	12.2%	48.1%	40.3%	19.5%	26.6%	11%	21.7%	44.9%	26.3%
O=C(CSc1nnc(-c2ccc(Cl)cc2)n1-c1ccccc1)Nc1ccc(F)cc1	76.4%	89.5%	74%	97.4%	98.3%	83.8%	95.1%	87.7%	61.4%	77.9%	80.4%	93.2%	92.9%	82.3%	81.6%	46%	100%	82.4%
O=C1[C@H]2Cc3c([nH]c4ccccc34)[C@@H](c3ccc(Cl)cc3)N2C(=O)CN1C1CCN(Cc2c(Cl)cccc2Cl)CC1	29.8%	88.4%	89.2%	98.1%	87.1%	108%	-44.1% (active)	100%	88.2%	81.5%	84.8%	97.2%	97.1%	106%	87%	87.9%	101%	87.9%
c1ccc(-c2n(Cc3ccc4ccccc4c3)c3c4ccccc4c4ccccc4c3[n+]2Cc2ccc3ccccc3c2)cc1	-44.4% (active)	-35.1% (active)	-69.1% (active)	-90.3% (active)	-73.4% (active)	-84.5% (active)	-74.7% (active)	-90.8% (active)	-42.9% (active)	-4.33% (active)	-41.7% (active)	-69.9% (active)	-85.4% (active)	-75.4% (active)	-75% (active)	-61.6% (active)	-90.8% (active)	-85.5% (active)
CN1CCN(c2ccc3c(c2)nc(NNC(=O)c2ccncn2)c2cccn23)CC1	14.9%	24.5%	21.8%	54%	36.4%	25%	22.4%	38%	71.3%	18.8%	32.7%	45.2%	27.5%	22.8%	17.6%	23.6%	22.3%	17.4%
COc1cc(/C=N/n2cnc3oc(-c4ccccc4)cc3c2=N)cc(CN2CCCC2)c1O	27.4%	-42.2% (active)	-22.2% (active)	99%	-49.7% (active)	93.9%	-62.8% (active)	104%	63.6%	16.6%	93.3%	129%	96.6%	-59.4% (active)	-79.3% (active)	-77.8% (active)	98.5%	11.2%
Oc1ccc(CSc2nnc(-c3ccccc3)o2)c2cccnc12	36.8%	14.1%	17.5%	74%	16.5%	10.8%	18.5%	28.2%	-3.94% (active)	11.1%	4.16% (active)	29.4%	21.8%	14.5%	9.21% (active)	16.6%	37.6%	17.3%
COc1ccccc1N1CCN(C2=NN=C(c3cccc(Cl)c3)c3ccccc3C2)CC1	-15.3% (active)	9.68% (active)	13%	40.4%	38.6%	13.7%	21.4%	-31.2% (active)	18.9%	10.7%	52.5%	50.5%	-3.46% (active)	20.9%	17.4%	7.98% (active)	8.13% (active)	6.16% (active)
Cc1nn(-c2ccc(Cl)cc2)c(C)c1N=Nc1ccc2oc(=O)ccc2c1	67.1%	72.3%	56.9%	104%	34.4%	114%	80.9%	104%	75.9%	69.5%	45.9%	101%	85.4%	94%	78.7%	66.5%	105%	90.3%
O=C(CCCCCCN1CC(=O)N2[C@@H](c3cccc(Br)c3)c3[nH]c4ccccc4c3C[C@H]2C1=O)NO	37.4%	13.4%	24.9%	29%	48.9%	13.9%	2.39% (active)	6.19% (active)	61.4%	91.9%	17.2%	57.9%	14%	15%	21.4%	8.35% (active)	41.6%	28.4%
Cc1ccc(S(=O)(=O)N/N=C/c2cn(-c3ccc(F)cc3)nc2-c2ccc(S(C)(=O)=O)cc2)cc1	107%	106%	102%	105%	101%	105%	99.7%	109%	107%	106%	98.5%	105%	100%	103%	95.7%	107%	108%	102%
C#CCOc1ccc(C(Nc2ccc(Cl)cc2)c2nnnn2C2CCCCC2)cc1 (stereo unspecified)	81%	76.9%	93.5%	85.5%	82.6%	98.2%	84.3%	101%	79.9%	76.6%	74.4%	85.7%	98%	94.2%	75.5%	61.4%	98.7%	95.9%
CCCCCCCCNC(=O)c1ccc(Cn2c(CCCC)nc3c(N)nc4ccccc4c32)cc1	8.69% (active)	-38% (active)	-10.9% (active)	75.5%	-54.3% (active)	76.1%	-37.8% (active)	69.5%	87.4%	-62.2% (active)	-38.2% (active)	92.7%	-83.1% (active)	-39.6% (active)	-78% (active)	-84.2% (active)	15.5%	42.1%
CCNC(=O)Oc1ccc(/C(=C(/C)c2ccccc2)c2ccc(OCCN3CCCC3)cc2)cc1	32.3%	33%	89.5%	82.3%	81.7%	95.8%	80.5%	76.6%	78.4%	76.3%	51.8%	70.4%	81.6%	80.3%	26.9%	38.3%	93.4%	81.8%
